Laboratory results published in PubChem BioAssay.
For some assays here: Measured potencies and affinities stand elsewhere. Inconclusive results are not listed. This is one part of the list. Calls of active or inactive are those of the source. Unless noted, no rule for the calls is given here.

Tests used:
[1] = IOSE-T80 viability loss, PAX8-independent line – cell-based, cherry-pick, selectivity assay for PAX8 inhibitor project, dose response (AID 687032;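 active = fitted half-maximal concentration for viability loss no higher than twice the top valid dose, in every repeat run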;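 also: cells exposed to compound for 96 h before reading; 0% = neutral control wells and -100% = 2 µM mitoxantrone kill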)
[2] = CMV-driven luciferase expression suppression in HEK293 – cell-based, luminescence, dry powder, counter-screen for Pax8 inhibitor project, dose response (AID 743020;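 active = signal-lowering compounds whose fitted half-maximal concentration is at or below twice the top tested dose in every run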;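 also: HEK293 cells stably expressing the CMV luciferase reporter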)
[3] = general cell-killing toxicity readout – plate reader, dry powder samples, cytotoxicity control for PAX8 inhibitor project, dose response (AID 743021)
[4] = IGROV1 cell killing – plate reader, dry powder samples, PAX8 inhibitor project, dose response (AID 743043);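 also: more negative means fewer viable cells or more cytotoxicity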
[5] = OVCAR-3 cell viability loss – plate reader, dry powder samples, PAX8 inhibitor project, dose response (AID 743044); details: max activity: at 35 µM, active compounds read low unless noted
[6] = toxicity toward immortalized ovarian surface epithelium – cell-based, plate reader, dry powder samples, cytotoxicity control for PAX8 inhibitor project, dose response (AID 743045);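 also: 0% = neutral control median and -100% = positive control median; more negative values mean more cell killing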
[7] = A2780 cell killing – plate reader, dry powder samples, cytotoxicity control, dose response (AID 743046);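 also: 0% = neutral control wells and -100% = cytotoxic reference compound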
[8] = OVCAR8 cell viability loss – plate reader, dry powder samples, PAX8 project, dose response (AID 743197)
[9] = RMG-1 ovarian cancer cell viability loss – cherry-pick, dose response (AID 687029;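 active = signal drop whose fitted half-maximal concentration is at most twice the top valid dose, in every test run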;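 also: cells exposed to compound for 96 hours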)
[10] = small-molecule DNA binding by polarization – biochemical, fluorescence polarization, cherry-pick, counter-screen for EWS/Fli inhibitor project, dose response (AID 720586;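 active = fitted curve reaches a 35% signal fall AC35 below twice the sample's top valid tested dose, actives reach about 48 µM in these data; inactive = the rest, including activity in the rising direction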;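 also: 0% = neutral control median and -100% = 10 µM mitoxantrone control median; lower polarization ratio signals compound binding to DNA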)

O=S(=O)(c1ccccc1F)N1CC[C@@H]2[C@H](CO)Nc3ccc(C4=CCCCC4)cc3[C@@H]21
inactive: outcome [1] | outcome [2] | outcome [3] | outcome [4] | max activity [5] 8.04% | outcome [6] | outcome [7] | outcome [8]

CC(C)(C)c1nnc(NC(=O)CCS(=O)(=O)c2ccccc2)s1
inactive: outcome [9] | outcome [3] | outcome [6] | outcome [7]

Cc1cccc2sc(N(CCCN(C)C)C(=O)CCS(=O)(=O)c3ccccc3)nc12
inactive: outcome [9] | outcome [3]

COc1ccc(C#Cc2ccc([C@H]3[C@@H](CO)N4CCCCN(C(=O)Nc5ccccc5)C[C@H]34)cc2)cc1
inactive: outcome [1] | outcome [2] | outcome [3] | outcome [4] | outcome [6] | outcome [7] | outcome [8]

O=C(CN1C(=O)c2ccccc2S1(=O)=O)c1ccc(Cl)cc1Cl
inactive: outcome [9] | outcome [3] | outcome [4] | outcome [5] | outcome [6] | outcome [7]

COc1cccc(-c2ccc3c(c2)[C@@H]2[C@@H](CCN2S(=O)(=O)c2ccccc2C)[C@H](CO)N3C)c1
inactive: outcome [1] | outcome [2] | outcome [3] | outcome [4] | max activity [5] -25.8% [at 30 µM, active compounds read low] | outcome [6] | outcome [7] | outcome [8]

COc1cccc(/C=N/Nc2ccc([N+](=O)[O-])cn2)c1O
inactive: outcome [9] | outcome [3]

C[C@H]1CN([C@@H](C)CO)S(=O)(=O)c2ccc(C#Cc3ccncc3)cc2O[C@@H]1CN(C)C(=O)Nc1ccc2c(c1)OCO2
inactive: outcome [1] | AC35 [10] | outcome [2] | outcome [3]

C[C@@H]1CN([C@@H](C)CO)C(=O)c2cc(N(C)C)ccc2O[C@@H](C)CCCCO[C@H]1CN(C)S(=O)(=O)c1ccc(F)cc1
inactive: outcome [1] | outcome [2] | outcome [3] | outcome [4] | max activity [5] 16.1% [at 0.26 µM, active compounds read low] | outcome [6] | outcome [7] | outcome [8]

C[C@H]1CN([C@@H](C)CO)S(=O)(=O)c2ccc(C#Cc3ccccc3F)cc2O[C@H]1CN(C)C(=O)c1ccc2c(c1)OCO2
inactive: outcome [1] | outcome [2] | outcome [3] | outcome [4] | max activity [5] -13% | outcome [6] | outcome [7] | outcome [8]

COc1cc(/C=C/C(=O)N2CCC=CC2=O)cc(OC)c1OC
inactive: outcome [1] | outcome [2] | outcome [3]

C[C@H]1CCCCO[C@H](CN(C)C(=O)Nc2ccc(C(F)(F)F)cc2)[C@@H](C)CN([C@@H](C)CO)C(=O)c2cc(NS(=O)(=O)c3cccs3)ccc2O1
inactive: outcome [1] | outcome [2] | outcome [3] | outcome [4] | max activity [5] -51.4% | outcome [6] | outcome [7] | outcome [8]

C[C@@H]1CCCCO[C@H](CN(C)C(=O)Cc2ccccc2)[C@@H](C)CN([C@@H](C)CO)C(=O)c2cc(NS(=O)(=O)c3ccc(Cl)cc3)ccc2O1
inactive: outcome [9] | outcome [3] | outcome [4] | outcome [6]

C[C@@H]1CCCCO[C@H](CN(C)Cc2ccc(C(F)(F)F)cc2)[C@@H](C)CN([C@@H](C)CO)C(=O)c2cc(NC(=O)c3ccccc3)ccc2O1
inactive: outcome [9] | outcome [6] | outcome [7]

C[C@@H]1CCCCO[C@H](CN(C)Cc2ccncc2)[C@H](C)CN([C@H](C)CO)C(=O)c2cc(NC(=O)Nc3ccc(C(F)(F)F)cc3)ccc2O1
inactive: outcome [1] | outcome [2] | outcome [3] | outcome [4] | outcome [6] | outcome [7] | outcome [8]

CS(=O)(=O)Nc1ccc2c(c1)[C@@H]1C[C@@H](CC(=O)NCc3ccc(-c4ccccc4)cc3)O[C@@H](CO)[C@@H]1O2
inactive: outcome [1] | outcome [2]

COc1ccc(-c2cc(C(F)(F)F)nc(S(=O)(=O)CCCC(=O)Nc3cc(C)on3)n2)cc1OC
inactive: outcome [9] | outcome [3] | outcome [7]

O=C(CCS(=O)(=O)c1ccccc1)Nc1nc2ccc(F)cc2s1
inactive: outcome [9] | outcome [3] | outcome [6] | outcome [7]

Cc1ccc(S(=O)(=O)N(C)C[C@@H]2Oc3ccc(NC(=O)Nc4ccc(C(F)(F)F)cc4)cc3CC(=O)N([C@@H](C)CO)C[C@@H]2C)cc1
inactive: outcome [1] | outcome [2] | outcome [3]

O=C(C1CCC1)N1CCCCN2[C@H](CO)[C@H](c3ccc(-c4cccc(F)c4)cc3)[C@H]2C1
inactive: outcome [1] | outcome [2] | outcome [3] | outcome [4] | max activity [5] 7.58% [at 0.26 µM, active compounds read low] | outcome [6] | outcome [7] | outcome [8]

COc1ccc(S(=O)(=O)Nc2ccc3c(c2)C(=O)N([C@H](C)CO)C[C@H](C)[C@H](CN(C)S(=O)(=O)c2ccc(F)cc2)OCCCC[C@H](C)O3)cc1
inactive: outcome [9] | outcome [3] | outcome [4] | max activity [5] -7.5% | outcome [6] | outcome [7] | outcome [8]

COc1ccccc1NC(=O)N1CCCCN2[C@H](C1)[C@@H](c1ccc(-c3cccc(C#N)c3)cc1)[C@@H]2CO
inactive: outcome [1] | outcome [2] | outcome [3] | outcome [4] | outcome [6] | outcome [7]

CCOCC(=O)NC1CCc2cc(OC(=O)COCC)c(OC)c(OC)c2-c2ccc(SC)c(=O)cc21 (stereo not drawn)
inactive: outcome [9] | outcome [3]

COc1ccc2c3c([nH]c2c1)[C@@H](CO)N(C(=O)Nc1cccc(F)c1)CC31CCN(S(=O)(=O)c2cccc(C)c2)CC1
inactive: outcome [1] | outcome [2] | outcome [3] | outcome [4] | max activity [5] -9.13% [at 8 µM, active compounds read low] | outcome [6] | outcome [7] | outcome [8]

C[C@@H]1CN([C@@H](C)CO)C(=O)c2cc(NC(=O)CCC(F)(F)F)ccc2O[C@@H](C)CCCCO[C@H]1CN(C)Cc1ccc(C(F)(F)F)cc1
inactive: outcome [9] | outcome [3] | outcome [6] | outcome [7]

Cc1ccc(S(=O)(=O)Nc2ccc3c(c2)C(=O)N([C@H](C)CO)C[C@H](C)[C@@H](CN(C)S(=O)(=O)c2ccc(F)cc2)OCCCC[C@H](C)O3)cc1
inactive: outcome [1] | outcome [2] | outcome [3]

C[C@@H]1CCCCO[C@H](CN(C)C(=O)c2ccccc2)[C@H](C)CN([C@@H](C)CO)C(=O)c2cc(NC(=O)Nc3ccc(C(F)(F)F)cc3)ccc2O1
inactive: outcome [1] | outcome [2] | outcome [3] | outcome [4] | outcome [6]

C=C(C)c1cccc(C(C)(C)NC(=O)N2CCN(c3ccccc3OC)CC2)c1
inactive: outcome [1] | outcome [2] | outcome [3]

CN(C)CCCN(C(=O)CCOc1ccccc1)c1nc2c(F)cccc2s1
inactive: outcome [9] | outcome [3] | outcome [6] | outcome [7]

COc1ccc(NC(=O)Nc2ccc3c(c2)C(=O)N([C@@H](C)CO)C[C@@H](C)[C@@H](CN(C)Cc2ccc(C(F)(F)F)cc2)O3)cc1
inactive: outcome [1] | outcome [2] | outcome [3] | outcome [4] | max activity [5] -14.9% [at 0.5 µM, active compounds read low] | outcome [6] | outcome [7] | outcome [8]

C[C@@H]1CCCCO[C@@H](CN(C)Cc2ccncc2)[C@H](C)CN([C@@H](C)CO)C(=O)c2cc(NC(=O)Nc3ccc(C(F)(F)F)cc3)ccc2O1
inactive: outcome [1] | outcome [2] | outcome [3] | outcome [4] | outcome [6] | outcome [7]

C[C@@H]1CCCCO[C@H](CN(C)Cc2ccc(C(F)(F)F)cc2)[C@@H](C)CN([C@@H](C)CO)C(=O)c2cc(NC(=O)Cc3ccccc3)ccc2O1
inactive: outcome [1] | outcome [2] | outcome [3] | outcome [6] | outcome [7] | outcome [8]

C#CCN(C[C@@H]1[C@@H](OC(=O)NCc2ccccc2F)[C@@H](OC(=O)NCc2ccccc2F)Cn2c(=O)ccc(=O)n21)S(=O)(=O)c1ccc(C)cc1
inactive: outcome [1] | outcome [3]

C[C@H](CO)N1C[C@H](C)[C@H](CN(C)Cc2ccc(C(F)(F)F)cc2)Oc2ccc(NC(=O)CCCCCC(=O)Nc3ccccc3N)cc2CC1=O
inactive: AC35 [10]

C[C@@H]1CN([C@@H](C)CO)C(=O)c2cc(NS(=O)(=O)c3ccccc3)ccc2O[C@@H]1CN(C)Cc1ccc(C(=O)Nc2ccccc2N)cc1
inactive: AC35 [10]

Cc1cccc(-c2ccc(C3[C@@H]4CN(C(=O)Nc5ccc(C(F)(F)F)cc5)C[C@H]3N4)cc2)c1 (stereo partly drawn)
inactive: outcome [1] | outcome [2] | outcome [7]

COc1ccc(CN(C)C[C@H]2OCCCC[C@H](C)Oc3ccc(NC(=O)Nc4ccc(C(F)(F)F)cc4)cc3C(=O)N([C@H](C)CO)C[C@H]2C)cc1
inactive: outcome [1] | outcome [2] | outcome [3] | outcome [6] | outcome [7]

C[C@@H]1CN([C@H](C)CO)C(=O)c2cc(NC(=O)Nc3ccc(F)cc3)ccc2O[C@@H](C)CCCCO[C@@H]1CN(C)Cc1ccc(C(F)(F)F)cc1
inactive: outcome [1] | outcome [3] | outcome [4] | outcome [6] | outcome [7]

C[C@@H]1CCCCO[C@H](CN(C)S(=O)(=O)c2ccc(F)cc2)[C@H](C)CN([C@@H](C)CO)C(=O)c2cc(NS(=O)(=O)c3ccc(Cl)cc3)ccc2O1
inactive: outcome [1] | outcome [2] | outcome [4] | max activity [5] -28.2% | outcome [6] | outcome [7] | outcome [8]
